Results on 40 compounds are retold here after PubChem BioAssay (Tox21).

Molecules are shown by their SMILES. Inconclusive results are not listed. The source made the active and inactive calls. Calls come from the whole dose curve; as a rule, active = well fitted cell-killing curve with a large enough effect in the repeat runs; inconclusive = weak or mixed curves; inactive = no such curve, though single readings can be large or run the other way.

A short description of the experiment: qHTS assay to identify small molecule antagonists of the androgen receptor (AR) signaling pathway - cell viability counter screen (AID 743033; note: nearly all actives have a fitted effect of over 45% in size). As to conditions: AR-bla HEK293 viability, CellTiter-Glo luminescence, 16 h; series mostly up to 58.5 µM. From the text:
National Center for Advancing Translational Sciences [NCATS]
NIH Chemical Genomics Center [NCGC]
U.S. Environmental Protection Agency [EPA]
National Institutes of Environmental Health Sciences [NIEHS]
National Toxicology Program [NTP]
U.S. Food and Drug Administration [FDA]
Androgen receptor (AR), a nuclear hormone receptor, plays a critical role in AR-dependent prostate cancer and other androgen related diseases. Endocrine disrupting chemicals (EDCs) and their interactions with steroid hormone receptors like AR may cause disruption of normal endocrine function as well as interfere with metabolic homeostasis, reproduction, developmental and behavioral functions. To identify the compounds that inhibit AR signaling, GeneBLAzer AR-UAS-bla-GripTite cell line (Invitrogen, Carlsbad, CA, USA) containing a beta-lactamase reporter gene under control of an Upstream Activator Sequence (UAS) stably integrated into HEK293 cells was used to screen the Tox21 10K compound library. The cytotoxicity of the Tox21 compound library against the AR-bla cell line was tested in parallel by measuring the cell viability using CellTiter-Glo assay in the same wells.
Tox21 Assay Protocol Summary:
AR-bla cells were dispensed at 2,000 cells/5 uL of assay medium per well into black wall/clear-bottom 1536-well plates using a Multidrop Combi (ThermoFisher Scientific, Waltham, MA) dispenser. After the assay plates were incubated at a 37C and 5% CO2 for 4 hr, 23 nL of compounds dissolved in DMSO, positive controls or DMSO only was transferred to the assay plate by a Pintool station (Kalypsys, San Diego, CA), followed by addition of 1 uL of agonist (R1881) in culture medium using a Bioraptr Flying Reagent Dispenser (FRD) workstation (Beckman Coulter, Indianapolis, IN, USA). The plates were incubated at a 37C and 5% CO2 for 16 h. After 1 uL of LiveBLAzerTM B/G FRET substrate was added using a Bioraptr FRD, the plates were incubated at room temperature for 2 h and fluorescence intensity was measured by an Envision plate reader (PerkinElmer, Shelton, CT). For cell viability readout that measures cytotoxicity, 4 ul/well of CellTiter-Glo reagent was added into the assay plates using a Bioraptr FRD. After 30 min incubation at room temperature, the luminescence intensity in the plates was measured using a ViewLux (PerkinElmer) plate reader.
For `CCO`, the outcome was inactive.

For the compound `C=CCCCC`, the outcome was inactive.

As to `Cc1cccc(Cl)c1`, the compound was called inactive.

For the compound `CCC(C)C(C)=O` (stereo not given), the result was inactive.

For the compound `CC(C)Cn1cnc2c1c(=O)n(C)c(=O)n2C`, the outcome was inactive.

Take `CCCCSCCCC`: the compound was classed as inactive.

With `Cn1nnc2c(C(N)=O)ncn2c1=O`, the compound was called inactive.

In the case of `O=C[O][Al]([O]C=O)[O]C=O`, the outcome was inactive.

For the compound `O=C1CCC(=O)N1Cl`, the outcome was inactive.

As to `OCC1CCC(CO)CC1` (stereo not given), the outcome was inactive.

On to `CO[C@@]1(NC(=O)Cc2cccs2)C(=O)N2C(C(=O)O)=C(COC(N)=O)CS[C@@H]21`, for which the compound was called inactive.

As for `Cc1ccc(C)c([N+](=O)[O-])c1`, the outcome was inactive.

For the compound `CCCSSCCC`, the compound was classed as inactive.

Take `Cc1cc(C)c(C(=O)O)c(C)c1`: the call was inactive.

With `COC(C)(OC)OC`, the outcome was inactive.

Consider `C=C(C)[C@@H]1CC=C(C)CC1`, for which the outcome was inactive.

Take `CC(C)[C@H]1CC[C@H](C)C[C@@H]1O`: the result was inactive.

With `C=CC(=O)CCCCC`, the outcome was inactive.

`NCCOCCN`: the result was inactive.

In the case of `C=CC/C=C/C`, the compound was classed as inactive.

With `Cc1c(Cl)cccc1Cl`, the result was inactive.

`N#CCC(=O)NN`: the compound was called inactive.

On to `CCC/C=C(\C=O)CC`, for which the result was inactive.

In the case of `Cc1ccc(C(C)NC(=O)[C@@H](NC(=O)OC(C)C)C(C)C)cc1` (stereo not given in full), the compound was classed as inactive.

Take `N[C@@H](Cc1ccc(O)cc1)C(=O)O`: the outcome was inactive.

Consider `CN(C)CCN(C)CCO`, for which the compound was classed as inactive.

With `O=Cc1ccccc1Cl`, the result was inactive.

Take `CC(=O)O[C@H]1C[C@@H]2CC[C@@]1(C)C2(C)C`: the outcome was inactive.

In the case of `CC(N)CCCC(C)(C)O` (stereo not given), the call was inactive.

Consider `CCCc1ccc(O)cc1`, for which the compound was called inactive.

In the case of `COc1ccc(CCO)cc1`, the compound was classed as inactive.

Turning to `CCOc1cccc(N)c1`, the result was inactive.

`Cc1c(C(=O)c2c[nH]n(C)c2=O)ccc(S(C)(=O)=O)c1C1=NOCC1`: the call was inactive.

On to `CC(S)C(C)S` (stereo not given), for which the compound was classed as inactive.

For `CC(C)=CCC/C(C)=C/COC=O`, the compound was called inactive.

In the case of `Cc1cc(-c2ccccc2)nnc1NCCN1CCOCC1`, the call was inactive.

For the compound `CCCCCCC1(C)CCC(=O)O1` (stereo not given), the result was inactive.

In the case of `c1ccc(-c2nn[nH]n2)cc1`, the result was inactive.

For the compound `OC1OCCOC1O` (stereo not given), the outcome was inactive.

For `CC1c2ccccc2CN1NC(=O)c1ccc(Cl)c(S(N)(=O)=O)c1` (stereo not given), the compound was classed as inactive.
